# HT1080NT lethal: kills 2HG-producing HT-1080-NT fibrosarcoma cells; HT-1080-NT fibrosarcoma viability, CellTiter-Glo ATP luminescence, 48 h; Potency, µM (titrated, usually from 46.1 µM), for the others: at the top dose activity, negative = less viability, most hits filed as cytotoxic; hit rate 1.6% among 360,000;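 also: NT is the 2HG producing partner of a matched IDH1 knockdown line; potency is read from the fitted curve at half-maximal effect; 0% = DMSO-treated cells and -100% = media-only wells without cells; nearly all actives have a fitted effect of over 55% in size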
#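 750 cells/well, RPMI + 5% FBS; 2 h settle, compound pin-transfer, 48 h at 37 degrees C. CellTiter-Glo 10 min RT, luminescence. Normalized to DMSO and media-only wells.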
# DT40 TDP1 CPT: DT40-hTDP1 cell growth loss with CPT | chicken DT40 Tdp1-/-;hTDP1 cells + 20 nM CPT, ATP luminescence, 48 h | Potency, µM (highest dose often 46.2 µM), without a hit: at the highest dose activity change, negative = growth inhibition, most hits filed as inhibitors | hit rate 12% among 420,000; also: potency is read from the fitted curve at half-maximal effect; nearly all actives have a fitted effect of over 55% in size
#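 Chicken DT40 Tdp1-/- cells stably complemented with human TDP1 were seeded at 400 cells/well in medium containing 20 nM camptothecin, exposed to pin-transferred compounds, and grown at 37 °C for at least 48 hr. Viability was read as ATP luminescence.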
# DT40 TDP1 no CPT: qHTS for Inhibitors of human tyrosyl-DNA phosphodiesterase 1 (TDP1): qHTS in cells in absence of CPT | DT40 Tdp1-/- hTDP1 cells, no CPT, ATP luminescence, 48 h | hit rate 15% among 420,000 | AID 686978, 2013 | Potency, µM (top dose mostly 46.2 µM), without a hit: at the highest dose activity change, negative = growth inhibition, actives largely listed as inhibitors; also: potency is read from the fitted curve at half-maximal effect; nearly all actives have a fitted effect of over 55% in size
#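 Luminescent ATP content (CellTiter-Glo) served as the growth readout. Knockout chicken DT40 cells expressing human TDP1 were exposed to compounds without camptothecin for a minimum 48 hr at 37 °C.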
# HT1080 IDH1KD tx: toxicity to HT-1080 IDH1 knockdown cells (counter line). hit rate 2% among 360,000. HT-1080 IDH1 knockdown viability, ATP luminescence, 48 h. Potency, µM (highest dose often 46.1 µM), inactives show at the top dose activity, negative = toxicity, hits mostly cytotoxic;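 also: potency is read from the fitted curve at half-maximal effect; 0% = DMSO wells and -100% = cell-free medium wells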
#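 % activity derives from luminescence (CellTiter-Glo), normalised to DMSO and no-cell wells. HT-1080-IDH1KD cells, 750/well, had 48 h compound exposure at 37 °C.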
# IL-1B inflam inh: inflammasome signaling inhibition, IL-1 beta readout; THP-1 LPS/ATP IL-1B secretion, AlphaLISA, 16 h; stronger effect = lower value; activity change, % at 57.5 µM; hit rate 4.7% among 360,000; AID 743279; in the data active = activity change below about -50%; inconclusive = mostly about -30% to -49%
#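 THP-1 cells pretreated 1 hr with compounds (up to 57.5 uM final), then stimulated with LPS (250 ng/mL final) plus ATP (1.25 mM final); secreted IL-1B measured by AlphaLISA after 16 hr, decreased signal indicating inhibition.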
# * = called active by the depositor; u = inconclusive; x = no result given; [ ] = another dose, or the depositor's remark. This is a sample that favours compounds with a hit; in the whole collection about 19% have one here. Unless noted, calls follow the shape of the dose curve; as a rule, active = well fitted curve in the direction sought with a large enough effect; inconclusive = small, poorly fitted or top-dose-only effect, or another doubt; inactive = no such curve, though single readings can be large; an effect the other way counts as inactive or inconclusive. Unless noted, % is scaled to controls: 0 for no effect and ±100 for the full control effect.
SMILES,HT1080NT lethal,DT40 TDP1 CPT,DT40 TDP1 no CPT,HT1080 IDH1KD tx,IL-1B inflam inh
O=C(NC(Cc1ccccc1)C(=O)O)C1CCN(S(=O)(=O)c2ccccc2C(F)(F)F)CC1 (stereo unspecified),13.6%,-9.4%,4.5%,0.0%,-18.7
O=C(Nc1ccc2nc(-c3ccco3)[nH]c2c1)c1cccs1,-19.3%,20.6µM*,u,-28.0%,-7.1
Cc1ccc(Oc2nnc(-c3ccc(C)cc3)c3ccccc23)cc1,14.2%,20.6µM*,14.6µM*,-0.4%,14.2
CNc1ncncc1-c1ccccc1CN(C)C,x,3.7%,-6.1%,x,x
O=c1[nH]c2ccccc2cc1CN(c1ccccc1)S(=O)(=O)c1ccccc1,10.0%,-24.4%,-13.4%,0.0%,12.0
Cc1cccc(CNC(=O)c2ccc3c(c2)N(C)C(=O)C2CCCCN32)c1 (stereo unspecified),x,13µM*,u,x,x
C=C1[C@@H](O)[C@@H]2O[C@]3(CC[C@H](/C=C/[C@@H](C)[C@@H]4CC(C)=CC5(O[C@H](C[C@@](C)(O)C(=O)OC)CC[C@H]5O)O4)O3)CC[C@H]2O[C@@H]1[C@@H](O)C[C@H](C)[C@H]1OC2(CCCCO2)CC[C@H]1C (stereo partly specified),0.651µM*,0.581µM*,0.92µM*,1.16µM*,-2.4
Cc1cc(C(=O)N2CCN(c3cccc(Cl)c3)CC2)c2c(C)nn(-c3ccccc3Cl)c2n1,x,u,29.1µM*,x,x
CC(=C/c1ccc(C(C)C)cc1)/C=N/NC(=O)CSc1ccccn1,11.9%,u,u,8.1%,-9.4
CCn1c2ccc(C)cc2c2nnc(NN)nc21,-4.6%,18.4µM*,9.2µM*,-16.7%,-8.7
CCSc1nc2c(c(=O)n1Cc1ccccc1)SC(C)C2 (stereo unspecified),0.0%,11.6µM*,u,-13.6%,u
Cc1cc(C)nc(NS(=O)(=O)c2ccccc2)n1,0.9%,-5.8%,-1.1%,13.7%,3.7
c1ccc(CNc2nc(NCCc3ccncc3)c3sccc3n2)cc1,u,18.4µM*,10.3µM*,u,-98.1*
COc1ccc(N2CCN(c3ccnc4cc(Cl)ccc34)CC2)cc1,1.3%,u,18.4µM*,7.7%,-56.2*
COc1ccccc1NC(=O)CSc1nc2ccccc2c2nc(-c3ccccc3)nn12,x,-10.5%,-0.9%,x,x
O=C1C=C(NCc2ccc3c(c2)OCO3)CC(c2ccccc2)C1 (stereo unspecified),-18.2%,u,18.4µM*,u,2.1
S=c1[nH]c(-c2ccccc2)cn1/N=C/c1ccc(Br)cc1,2.1%,3.66µM*,4.61µM*,0.8%,-18.9
Cc1ccc(C)c(Cn2c(CN(C)Cc3ccccc3)nc3c2c(=O)n(C)c(=O)n3C)c1,-6.5%,18.4µM*,14.6µM*,-5.5%,-7.1
CCOC(=O)c1cc2c(OC)ccc(OC)c2n1CC(=O)c1ccccc1,-1.4%,u,u,1.3%,18.6
O=C(NC(=S)NC1CCCCCCCCCCC1)c1cccnc1,-0.5%,u,14.6µM*,0.4%,29.7
CN(C)CCNc1ncnc2c1sc1nc(N3CCOCC3)c3c(c12)CC(C)(C)SC3,u,u,20.6µM*,u,-80.2*
CCOC(=O)c1ccc2c(c1)nc(-c1ccc(F)cc1)c1nccn12,14.2%,-1.0%,-5.4%,23.9%,13.0
CCCCNC(=O)c1cc2nc(-c3ccc(OC)cc3)cc(C(F)(F)F)n2n1,-5.0%,u,25.9µM*,-4.8%,-5.9
CCOC(=O)Cn1c(=O)c2c(nc(Br)n2CC(=O)OCC)n(C)c1=O,6.8%,-5.6%,-5.3%,-2.3%,1.9
Cc1cc(C)cc(NS(=O)(=O)c2ccc(-n3cccn3)cc2)c1,x,16.4µM*,u,x,x
SMILES,HT1080NT lethal,DT40 TDP1 CPT,DT40 TDP1 no CPT,HT1080 IDH1KD tx,IL-1B inflam inh
C[C@@H]1CN([C@@H](C)CO)C(=O)c2cc(NS(C)(=O)=O)ccc2O[C@@H]1CN(C)S(=O)(=O)c1ccccc1,0.7%,-1.9%,-3.4%,-3.8%,-21.2
OCCN1CCN(c2ncnc3c2sc2nc(N4CCOCC4)c4c(c23)CCC4)CC1,u,u,20.6µM*,9.2%[9.24 µM],-76.8*
COc1cc(S(=O)(=O)N2CCCCC2)ccc1NC(=O)c1ccccc1Cl,-17.6%,16.4µM*,16.4µM*,-4.3%,-13.9
CNC(=O)N1c2ccccc2CCc2ccccc21,1.9%,-23.5%,u,-0.7%,3.3
CC(C)N(C(C)C)S(=O)(=O)c1ccc(Cl)nc1,13.9%,-8.9%,-20.8%,13.4%,0.0
CC1(C(=O)Nc2ccc3nc[nH]c3c2)CCN1C(=O)C1(c2ccccc2)CC1 (stereo unspecified),1.7%,u,-7.2%,0.6%,19.7
COCCCNCCCOc1ccc(C)cc1Br,-12.1%,u,u,-16.1%,-20.0
COc1ccc(CNC(=O)c2ccc3c(c2)NC(=O)C(C)S3)cc1 (stereo unspecified),-0.2%,u,-21.0%,-6.3%,34.2
CN1CCN(c2ccc(S(=O)(=O)N3CCCCC3)cc2NC(=O)c2cccc([N+](=O)[O-])c2)CC1,-4.1%,-23.5%,-21.4%,-5.3%,-3.8
CN(C)/C=C/C(=O)c1ccc2noc(-c3cccc(F)c3)c2c1,-7.8%,-25.6%,u,0.0%,-17.7
CC(C)NC(=O)C1CCC(Cn2c(=O)c3sccc3n(CC(=O)N3CCCC3)c2=O)CC1 (stereo unspecified),x,-2.5%,4.7%,x,x
COc1ccccc1Nc1nn2c(=O)c3ccc(C(=O)NCCCOC(C)C)cc3nc2s1,x,5.17µM*,4.11µM*,x,x
CC(C)=CCC12Oc3cc(O)ccc3C1(O)Oc1cc(O)c([C@H]3C=C(C)CC(c4ccc(O)cc4O)[C@H]3C(=O)c3ccc(O)cc3O)c(O)c1C2=O (stereo partly specified),u,u,25.9µM*,u,22.4
Cc1cc(C(=O)COC(=O)c2ccc3c(c2)NC(=O)CS3)c(C)n1CC1CCCO1 (stereo unspecified),7.1%,u,16.4µM*,-12.4%,4.5
COc1ccc(C(=O)NCC(C)(C)N2CCOCC2)cc1S(=O)(=O)N1CCCC1,-3.2%,-10.0%,-7.7%,-6.8%,0.3
CCOC(=O)c1cnc2ccc(OCC)cc2c1N(C)Cc1ccccc1,u,u,23.1µM*,u,-71.1*
Cc1noc(C)c1S(=O)(=O)NCc1ccc(CN(C)C)cc1,0.9%,1.6%,24.8%,6.0%,0.0
O=S(=O)(Nc1cccc2cccnc12)c1ccc(S(=O)(=O)N2CCCC2)cc1,2µM*,16.4µM*,13µM*,1.26µM*,-71.4*
COc1ccc(C)cc1NC(=O)CSc1nnc(-c2ccccn2)n1Cc1ccco1,9.0%,-6.9%,-26.3%,2.6%,-2.9
O=C(COC(=O)c1ccc(Cl)c(S(=O)(=O)NCc2ccccc2)c1)NC1CC1,8.5%,-16.4%,2.0%,5.2%,-4.7
